# Shown are actives, neighbours in structure and some others; about 3.5% of the full set was active somewhere.
# FadD28 FP inh – M. tuberculosis FadD28 bisubstrate binding inhibition; FadD28 bisubstrate probe binding, fluorescence polarization; inhibition, % at 12.5 µM; 360,000 tested, 0.22% active; AID 588549; in the data active = inhibition above about 8.5%, passing the limit was not always enough
# Mtb hypoxia rep – inhibitors of hypoxia-regulated fluorescent reporter in Mycobacterium tuberculosis | 300,000 tested, 0.1% active | fluorescence inhibition, % (test concentration not listed) | M. tuberculosis hypoxia-regulated fluorescent reporter, fluorescence; in the data active = fluorescence inhibition mostly above about 23%, no sharp cut-off; inactive = mostly below about 17%
# UGM FP inh – inhibitors of M. tuberculosis UDP-galactopyranose mutase | P9WIQ1 | inhibition, % at 10 µM | purified UGM, fluorescence polarization probe displacement | 320,000 tested, 0.06% active; in the data active = inhibition above about 10%, passing the limit was not always enough
# GDH-TPI inh – inhibits GDH-TPI coupling enzymes, artifact for Mtb FBA screen; inhibition, % at 4.8 µM; 360,000 tested, 1.2% active; GDH-TPI coupled enzyme counterscreen, NADH absorbance; in the data active = inhibition above about 30%
# Mtb FBA inh – inhibitors of M. tuberculosis fructose-bisphosphate aldolase | P9WQA3 | purified M. tuberculosis FBA, fluorescence read-out | inhibition, % at 1 µM | 360,000 tested, 2.3% active; in the data active = inhibition above about 27%
# Rv3671c inh – inhibitors of M. tuberculosis serine protease Rv3671c; P9WHR9; inhibition, % at 5.96 µM; 320,000 tested, 0.048% active; in the data active = inhibition above about 38%;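 also: extracellular domain of Rv3671c used as enzyme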
# Target sequence (P9WHR9 whole entry, looked up, the tested form may be a part): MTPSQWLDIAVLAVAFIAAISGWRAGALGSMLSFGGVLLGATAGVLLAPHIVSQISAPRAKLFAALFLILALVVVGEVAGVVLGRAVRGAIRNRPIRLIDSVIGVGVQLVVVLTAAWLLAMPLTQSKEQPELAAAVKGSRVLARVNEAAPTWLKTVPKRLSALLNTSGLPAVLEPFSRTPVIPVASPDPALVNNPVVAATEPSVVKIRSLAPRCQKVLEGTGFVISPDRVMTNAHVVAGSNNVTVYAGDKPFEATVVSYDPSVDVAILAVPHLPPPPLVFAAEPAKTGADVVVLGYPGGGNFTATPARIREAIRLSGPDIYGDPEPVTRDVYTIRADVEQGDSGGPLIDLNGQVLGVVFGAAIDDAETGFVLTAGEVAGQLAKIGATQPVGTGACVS
# Hits are given with their value; - = inactive; . = not tested or not shown; + = active, no number.
SMILES,FadD28 FP inh,Mtb hypoxia rep,UGM FP inh,GDH-TPI inh,Mtb FBA inh,Rv3671c inh
CCOc1cc(Br)cc(C(c2c(C(=O)O)[nH]c3ccccc23)c2c(C(=O)O)[nH]c3ccccc23)c1O,33,-,-,-,-,-
COC(=O)NN=Cc1cc(OC)c(O)c([N+](=O)[O-])c1,.,-,.,.,.,.
COc1ccc(S(=O)(=O)N(C)CC2Oc3ccc(NS(=O)(=O)c4cccs4)cc3C(=O)N(C(C)CO)CC2C)cc1 (configuration not stated),.,-,.,.,.,.
Cc1c(CCC(=O)O)c(=O)oc2cc(O)ccc12,-,-,-,-,+,-
COC(=O)c1cc2c(s1)-c1cc(F)ccc1OC2,-,-,-,31,62,-
Cc1c(C(=O)OCC(=O)N2CC(C)OC(C)C2)oc2ccc(Br)cc12 (configuration not stated),-,-,-,-,-,-
COC(=O)c1[nH]c2ccc(Cl)cc2c1NC(=O)C1CC1,-,.,-,-,-,-
O=c1cc(-c2ccccc2)c2ccc(O)c(CN3CCCCC3)c2o1,-,-,-,-,-,-
CN(C)c1ccc(/C=N/NC(=O)CNC(=O)c2ccncc2)cc1,-,.,-,32.8,-,-
C=CCn1cc(CN2CCC(C(=O)Nc3ccc(Oc4cccnc4)cc3)CC2)c(C)n1,16,-,-,-,-,-
COc1ccc(C2C3=C(CCCC3=O)N(CC(=O)O)C3=C2C(=O)CCC3)cc1Br,-,.,.,-,135,.
Cc1onc(-c2ccccc2)c1C(=O)NN=Cc1c[nH]c2ccccc12,.,-,.,.,.,.
CCOC1OC(C(=O)N2CCOCC2)=CC(C2CCCCC2)C1CCCO (configuration not stated),.,-,.,.,.,.
CC(=O)NCCC1CCN(c2nc3nonc3nc2N(C)Cc2ccccc2)CC1,-,-,-,37,-,-
Cc1cccc(N2CCN(C(=O)COc3ccc4ccc(=O)oc4c3)CC2)c1C,-,-,-,-,-,-
O=C1NC2(CCCCC2)C(=O)N1N=Cc1ccc(O)cc1O,.,-,.,.,.,.
CCOC(=O)c1cc2c(=O)n3ccccc3nc2n(CC2CCCO2)c1=NC(=O)/C=C/c1ccccc1 (configuration not stated),-,-,-,-,+,-
CC(C)C1C(=NO)CC(c2ccccc2)NC1c1ccccc1 (configuration not stated),.,-,.,.,.,.
COc1ccc(C(=O)NCC(=O)N/N=C/C(C)=C/c2ccco2)cc1OC,-,.,-,41,-,-
CCOc1ccc(S(=O)(=O)NN=C(C)Cc2ccc(OC)cc2)cc1,.,-,.,.,.,.
ON=C1C2C3C(Br)C4C5CC(C1C53)C24 (configuration not stated),.,-,.,.,.,.
CC(CC(=O)Nc1ccc(Cl)cc1Cl)=NNC(=O)c1ccco1,.,-,.,.,.,.
COc1cc(C(C)=NN2CCOCC2)cc(OC)c1OC,.,-,.,.,.,.
CC(C)COc1ccc(C(=O)NN=Cc2ccoc2)cc1,.,-,.,.,.,.
O=c1cc(O)c2c(=O)n(-c3ccccc3)c3c(c2o1)CCCCC3,-,-,.,32,-,-
SMILES,FadD28 FP inh,Mtb hypoxia rep,UGM FP inh,GDH-TPI inh,Mtb FBA inh,Rv3671c inh
Cc1ccc(C=NNC(=O)c2cc(-c3cccnc3)nc3ccccc23)o1,-,-,-,34,-,-
COc1ccc(C=NNC(=O)c2ccn[nH]2)cc1COc1ccc(Cl)cc1Cl,.,-,.,.,.,.
C=CCN1C(=O)C(CC(=O)O)S/C1=N/N=C/c1ccc(N(CC)CC)cc1 (configuration not stated),-,.,-,35,-,-
CCN(CC(=O)NCc1ccc(Cl)cc1)C(=O)/C=C/c1cc(OC)c(OC)c(OC)c1,-,-,-,-,-,-
CCOC(=O)c1ccc(NC(=O)CC2S/C(=N/N=C/c3c[nH]c4ccccc34)NC2=O)cc1 (configuration not stated),-,.,-,32,-,-
CC1CN(C(C)CO)C(=O)c2cccc(NC(=O)Nc3ccc4c(c3)OCO4)c2OC1CN(C)S(=O)(=O)c1cccs1 (configuration not stated),.,-,.,.,.,.
COC(=O)c1cc2c(s1)-c1ccccc1CC2,-,.,-,-,94,-
Cc1nn(-c2ccccc2)c(Cl)c1/C=N/Nc1ccc(S(=O)(=O)Nc2ccccc2C(=O)O)cc1[N+](=O)[O-],12.0,.,-,47.1,-,-
COc1ccc(/C=N/NC(=O)c2ccccc2O)cc1CN1CCOCC1,-,.,-,40,-,-
S=C(NN=Cc1ccc2c(c1)OCO2)NN=Cc1ccc2c(c1)OCO2,-,-,.,62,-,.
O=[N+]([O-])c1cc(Cl)cc(C=NNC(=S)Nc2cc(S(=O)(=O)N3CCOCC3)ccc2Cl)c1O,.,-,.,.,.,.
CCOC(=O)C1C2COc3ccccc3C2N2C(=O)c3cc(Br)ccc3NC(=O)[C@@]12C (some centres not stated),.,-,.,.,.,.

# Screening data as filed in PubChem.
